Screening results: PubChem, several laboratories
ANO1 activ – TMEM16A chloride channel activators or potentiators, primary screen, cell-based, HTS | HEK293 TMEM16A/YFP-H148Q/I152L, iodide quench fluorescence; stronger effect = lower value | B-score at 10 µM | actives 0.3% (n = 340,000);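 active = fluorescence-ratio B-score plate-corrected deviation score at least 3 library SD below zero, with starting fluorescence score within 5 deviations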;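 also: channel opened by trigger with iodide after compound preincubation; score built on the fluorescence ratio of max minus min over baseline; more negative score means more quench and so TMEM16A activation or potentiation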
Target sequence (Q8BHY3 whole entry, looked up): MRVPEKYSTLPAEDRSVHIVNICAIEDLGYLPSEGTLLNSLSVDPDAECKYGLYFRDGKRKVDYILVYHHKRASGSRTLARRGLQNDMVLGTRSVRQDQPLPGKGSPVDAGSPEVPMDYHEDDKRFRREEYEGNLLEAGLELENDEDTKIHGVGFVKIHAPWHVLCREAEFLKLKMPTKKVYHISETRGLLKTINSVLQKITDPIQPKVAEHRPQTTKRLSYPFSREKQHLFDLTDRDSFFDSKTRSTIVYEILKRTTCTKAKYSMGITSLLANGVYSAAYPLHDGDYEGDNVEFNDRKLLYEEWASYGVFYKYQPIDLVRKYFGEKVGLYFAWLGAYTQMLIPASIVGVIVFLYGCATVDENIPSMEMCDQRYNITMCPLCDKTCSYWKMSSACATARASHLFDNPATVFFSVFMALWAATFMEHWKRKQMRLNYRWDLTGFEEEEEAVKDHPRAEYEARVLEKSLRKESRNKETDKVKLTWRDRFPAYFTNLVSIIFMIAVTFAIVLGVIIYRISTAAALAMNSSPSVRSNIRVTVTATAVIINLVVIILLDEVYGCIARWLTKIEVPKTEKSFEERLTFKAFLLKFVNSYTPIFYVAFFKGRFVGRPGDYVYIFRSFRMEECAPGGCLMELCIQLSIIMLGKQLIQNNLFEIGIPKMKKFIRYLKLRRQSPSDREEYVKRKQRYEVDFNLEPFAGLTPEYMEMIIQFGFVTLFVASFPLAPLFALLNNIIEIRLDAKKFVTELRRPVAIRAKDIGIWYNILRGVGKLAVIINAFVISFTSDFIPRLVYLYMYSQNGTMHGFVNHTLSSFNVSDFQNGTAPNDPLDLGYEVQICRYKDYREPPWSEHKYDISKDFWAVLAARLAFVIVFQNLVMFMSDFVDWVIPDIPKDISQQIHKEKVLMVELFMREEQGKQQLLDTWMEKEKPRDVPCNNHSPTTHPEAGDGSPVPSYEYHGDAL
CHT allo act – CHT positive allosteric modulators, primary screen, cell-based, membrane potential dye, choline EC20 | High affinity choline transporter 1 (Homo sapiens), Q9GZV3 | CHT-expressing cells; stronger effect = higher value; LV-AA mutant CHT in HEK293 cells | B-score at 10 µM | actives 0.49% (n = 310,000) | AID 488977, 2010;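 active = initial fluorescence not abnormally high and integrated response B-score, plate-corrected, over 3 SD above library mean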
PKA-R1A activ – activators of PKA-R1A holoenzyme, primary screen, biochemical, fluorescence polarization, Cy5-IP20, bovine R1A, mouse PKAc | PKA-R1A dissociation; scaled: DMSO 0%, 113 µM cGMP 100% | AID 504707, 2011 | activation, % at 11.4 µM | cAMP-dependent protein kinase type I-alpha regulatory subunit (Bos taurus) + … | actives 0.083% (n = 340,000);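 active = percent activation above the mean of all tested compounds plus 3 SD, cut at about 19% in these data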;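 also: higher means more PKAc released from R1A so a rise in polarization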
TMEM16A inh – TMEM16A chloride channel inhibitors, primary screen, cell-based, HTS; HEK293 TMEM16A/YFP iodide influx fluorescence, ionomycin; normalized B-score (activity score, 25-100; higher = stronger inhibition) at 10 µM; actives 1.2% (n = 310,000); Anoctamin-1 (Mus musculus), Q8BHY3; AID 588511, 2011;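 active = ratio plate-corrected score three or more library SD toward inhibition, starting fluorescence score within five deviations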;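 also: score derived from kinetic fluorescence span divided by baseline fluorescence per well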
PKA-R2B act – activators of PKA-R2B holoenzyme, primary screen, biochemical, fluorescence polarization, Cy5-IP20, human; PKA-R2B holoenzyme dissociation; R2B truncated from residue 108, S112A mutant; 0% DMSO only, 100% 113 µM cGMP; cAMP-dependent protein kinase catalytic subunit beta (Homo sapiens) + cAMP-dependent …; actives 0.079% (n = 340,000); activation, % at 11.4 µM;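 active = activation above a cutoff set at the mean over all compounds plus 3 SD, cut at about 18% in these data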;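 also: higher means more holoenzyme dissociation and a rise in polarization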
CHT inh – inhibitors of human choline transporter CHT | High affinity choline transporter 1 (Homo sapiens), Q9GZV3 | CHT-expressing cells, membrane potential dye, choline response; stronger effect = lower value | B-score at 10 µM | actives 0.86% (n = 310,000);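 active = B-score over 3 SD under the library average, and starting fluorescence ratio not unusually high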;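 also: choline stimulus applied at its EC90 after an EC20 pre-addition; B-score computed on integrated fluorescence ratio after choline addition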
* hit, by the source's call. The list is not random: actives were taken first. Their share in the collection is about 2.5%.

For COC(=O)C1C(C(=O)O)C2(Cl)C(Cl)=C(Cl)C1(Cl)C2(Cl)Cl (stereo not drawn) the results were ANO1 activ inactive, PKA-R1A activ 6.6 and PKA-R2B act -2.6.
`O=P(NC1CCCCC1)(Oc1ccccc1)Oc1ccccc1` gave ANO1 activ inactive, PKA-R1A activ 7.0 and PKA-R2B act 2.8.
Screening CC(Cc1ccc(O)cc1)NCC(O)c1ccc(O)c(O)c1 (stereo not drawn) returned PKA-R1A activ -6.6 and PKA-R2B act -6.0.
Screening O=[N+]([O-])c1ccc(N2CCNCC2)cc1NC1CC1 returned CHT allo act 6.38*, TMEM16A inh inactive and CHT inh inactive.
CC[C@H](C)[C@@H]1O[C@@]2(C=CC1C)CC1C[C@@H](CC=C(C)C(O[C@H]3CC(OC)C(O[C@H]4CC(OC)C(O)C(C)O4)C(C)O3)C(C)C=CC=C3CO[C@@H]4C(O)C(C)=C[C@@H](C(=O)O1)[C@]34O)O2 (stereo partly drawn) was read as CHT allo act inactive, TMEM16A inh 25* and CHT inh inactive.
Screening N#CC(C#N)=Cc1ccc(O)c(O)c1 returned ANO1 activ inactive, CHT allo act inactive, PKA-R1A activ -0.5, TMEM16A inh inactive, PKA-R2B act 6.5 and CHT inh inactive.
Screening CCCCCc1nc2c(c(=O)c3ccccc3n2C)c(=O)n1C1CCCCCC1 returned ANO1 activ -11.1*, CHT allo act inactive, PKA-R1A activ 2.0, TMEM16A inh inactive, PKA-R2B act -11.1 and CHT inh inactive.
CC[C@H]1C2C[C@H]3[C@@H]4N(C)c5ccccc5C45C[C@H](C2[C@H]5O)N3[C@@H]1O (stereo partly drawn) was read as ANO1 activ inactive, CHT allo act inactive, PKA-R1A activ -8.1, TMEM16A inh 100*, PKA-R2B act 0.5 and CHT inh inactive.
Cc1cccc(C)c1NC(=O)c1cccn(Cc2ccc3c(c2)OC(F)(F)O3)c1=O was read as ANO1 activ inactive, CHT allo act inactive, PKA-R1A activ -7.2, TMEM16A inh 25*, PKA-R2B act -12.1 and CHT inh inactive.
`CC(C)Oc1cccc(NC(=O)c2cccn(Cc3ccc4c(c3)OC(F)(F)O4)c2=O)c1` gave ANO1 activ inactive, CHT allo act inactive, PKA-R1A activ -5.2, TMEM16A inh inactive, PKA-R2B act -3.7 and CHT inh inactive.
`COc1ccc2c(c1)/C(=C/c1cnc[nH]1)C(=O)N2` gave ANO1 activ inactive, CHT allo act 8.82*, PKA-R1A activ 4.3, TMEM16A inh inactive, PKA-R2B act 15.6 and CHT inh inactive.
Screening CCc1cc2c(cc1-c1csc(C/C(N)=N/O)n1)C(C)(C)CCC2(C)C returned PKA-R1A activ -11.0 and PKA-R2B act -0.2.
For Cc1cc(=O)oc2cc(OCC(=O)N3C[C@H]4C[C@@H](C3)c3cccc(=O)n3C4)c(Cl)cc12 the results were ANO1 activ inactive, CHT allo act inactive, PKA-R1A activ -1.9, TMEM16A inh inactive, PKA-R2B act -6.2 and CHT inh inactive.
For O=C(c1ccc(Cl)cc1)C1CCCN(Cc2ccc3c(c2)OCCO3)C1 (stereo not drawn) the results were ANO1 activ inactive, CHT allo act inactive, PKA-R1A activ 2.7, TMEM16A inh inactive, PKA-R2B act -1.1 and CHT inh inactive.
Screening CCC1C2CC3C4N(C)c5ccccc5C45CC(C2C5O)N3[C@@H]1O (stereo partly drawn) returned ANO1 activ inactive, CHT allo act inactive, PKA-R1A activ 0.0, TMEM16A inh inactive, PKA-R2B act 2.0 and CHT inh inactive.
`CC(C)(C)c1cc(C=C(C#N)C#N)cc(C(C)(C)C)c1O` gave ANO1 activ inactive, CHT allo act inactive, PKA-R1A activ -6.9, TMEM16A inh 100*, PKA-R2B act 12.3 and CHT inh inactive.
Screening CC/C(=C\C=C\[C@@H]1C=C[C@@H]2CCC[C@H]2[C@@H]1C(=O)c1ccc[nH]1)[C@@H]1O[C@@H]([C@@H](C)C(=O)O)CC[C@@H]1C returned CHT allo act inactive, TMEM16A inh 100* and CHT inh -5.48*.
For Cc1cc(NCCN)nc2ccccc12 the results were ANO1 activ inactive, CHT allo act 11.5*, PKA-R1A activ 3.4, TMEM16A inh inactive, PKA-R2B act -12.4 and CHT inh inactive.
For C/C=C/CC#N the results were ANO1 activ inactive, PKA-R1A activ 2.6 and PKA-R2B act -5.4.
Screening Cc1cc(N(CCCl)CCCl)ccc1C=Cc1ccncn1 returned ANO1 activ inactive, PKA-R1A activ 4.0 and PKA-R2B act 3.0.
Screening O=C(c1ccc(Cl)cc1)C1CCCN(Cc2ccc3ncccc3c2)C1 (stereo not drawn) returned ANO1 activ inactive, CHT allo act inactive, PKA-R1A activ -10.5, TMEM16A inh 25*, PKA-R2B act -8.6 and CHT inh inactive.
Cc1cc(=O)oc2cc(OCC(=O)N3CCN(C(C)c4ccccc4)CC3)c(Cl)cc12 (stereo not drawn) was read as ANO1 activ -41.9*, PKA-R1A activ -5.2 and PKA-R2B act -5.8.
CCCCNS(=O)(=O)c1ccc(OCC(=O)N2CCN(Cc3ccc4c(c3)OCO4)CC2)cc1 was read as ANO1 activ -4.72*, CHT allo act inactive, PKA-R1A activ -3.8, TMEM16A inh inactive, PKA-R2B act 8.3 and CHT inh inactive.
Screening CN[C@H]1C[C@H]2O[C@@](C)([C@H]1OC)n1c3ccccc3c3c4c(c5c6ccccc6n2c5c31)C(=O)NC4 returned CHT allo act inactive, TMEM16A inh inactive and CHT inh -5.28*.
Screening CCNc1cc(N2CCNCC2)ccc1[N+](=O)[O-] returned CHT allo act 7.29*, TMEM16A inh inactive and CHT inh inactive.
`O=[N+]([O-])c1ccc(N2CCNCC2)cc1N1CCCCC1` gave ANO1 activ inactive, CHT allo act inactive, PKA-R1A activ -10.1, TMEM16A inh inactive, PKA-R2B act -1.5 and CHT inh inactive.
